Assay outcomes: PubChem BioAssay, National Center for Advancing Translational Sciences (NCATS)
BAZ2B block: qHTS Assay for Inhibitors of BAZ2B; Potency, µM (top dose mostly 114 µM), without a hit: at the top dose activity change, negative = inhibition, hits mostly inhibitors; Bromodomain adjacent to zinc finger domain protein 2B (Homo sapiens), Q9UIF8; AlphaScreen BAZ2B-H3K14Ac peptide displacement; 4.4% of 360,000 active; also: potency is read from the fitted curve at half-maximal effect; % is scaled to controls: 0 for no effect and ±100 for the full control effect; nearly all actives have a fitted effect of over 60% in size
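Compounds, titrated to a top concentration of 110 uM, were incubated 30 min at room temperature with preformed BAZ2B/acetyl-K14 H3 peptide complex (50 nM each). Proximity signal was measured by AlphaScreen after 20 min with beads.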
G9a inh: qHTS Assay for Inhibitors of Histone Lysine Methyltransferase G9a; G9a H3K9 monomethylation, AlphaScreen, 2 h; Potency, µM (top dose mostly 102 µM), for the others: at the highest dose activity, negative = inhibition, usual class: inhibitors; 8.8% of 350,000 active; AID 504332, 2011; also: potency is read from the fitted curve at half-maximal effect; % is scaled to controls: 0 for no effect and ±100 for the full control effect; nearly all actives have a fitted effect of over 75% in size
Target sequence (Q96KQ7 913-1193 limits assumed): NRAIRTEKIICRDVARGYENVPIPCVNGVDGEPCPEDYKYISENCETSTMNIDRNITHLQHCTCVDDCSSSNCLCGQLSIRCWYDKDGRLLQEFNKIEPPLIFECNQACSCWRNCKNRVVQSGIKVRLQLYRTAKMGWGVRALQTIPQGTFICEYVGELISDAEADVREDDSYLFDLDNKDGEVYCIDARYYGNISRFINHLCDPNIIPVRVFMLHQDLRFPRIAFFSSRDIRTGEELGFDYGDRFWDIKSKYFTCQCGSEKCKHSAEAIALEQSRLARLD
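Readings reflect AlphaScreen signal from monomethyl-H3K9 antibody detection. HMT at 20 nM; substrate b-H3K9 500 nM; cofactor SAM 20 uM; 2 h RT reaction; compounds tested as titrations in qHTS with 15 min preincubation.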
PLK1 PBD block: qHTS for Inhibitors of PLK1-PDB (polo-like kinase 1 - polo-box domain): Primary Screen; Serine/threonine-protein kinase PLK1 (Homo sapiens), P53350; Plk1 PBD binding of FITC phosphopeptide, fluorescence polarization; Potency, µM, for inactives: max response, negative = inhibition, usual class: inhibitors; 2.8% of 360,000 active; AID 720504, 2013; also: potency is read from the fitted curve at half-maximal effect; series mostly up to about 57 µM; % is scaled to controls: 0 for no effect and ±100 for the full control effect; nearly all actives have a fitted effect of over 65% in size
PI5P4K alpha inh: qHTS for Inhibitors of phosphatidylinositol 5-phosphate 4-kinase (PI5P4K); Phosphatidylinositol 5-phosphate 4-kinase type-2 alpha (Homo sapiens), P48426; PI5P4Kalpha enzyme, ADP-Glo luminescence, 60 min; hits give low values; max response, %; 1.2% of 330,000 active; active = max response of -50% or lower; inconclusive = between -30% and -50%; inactive = -30% or higher; also: value at the top dose of about 77 µM; % is scaled to controls: 0 for no effect and ±100 for the full control effect
Target sequence (P48426 whole entry, looked up): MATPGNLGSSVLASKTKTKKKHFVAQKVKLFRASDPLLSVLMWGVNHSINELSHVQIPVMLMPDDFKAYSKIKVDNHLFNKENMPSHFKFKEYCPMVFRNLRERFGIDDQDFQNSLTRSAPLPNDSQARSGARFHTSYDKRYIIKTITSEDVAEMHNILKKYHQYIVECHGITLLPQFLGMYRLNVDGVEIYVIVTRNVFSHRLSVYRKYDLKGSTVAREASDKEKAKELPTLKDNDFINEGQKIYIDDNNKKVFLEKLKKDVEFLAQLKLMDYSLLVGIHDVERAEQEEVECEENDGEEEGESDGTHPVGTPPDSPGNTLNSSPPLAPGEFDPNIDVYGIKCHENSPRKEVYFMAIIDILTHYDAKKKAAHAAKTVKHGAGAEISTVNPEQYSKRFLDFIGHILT
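Enzyme plus substrate dispensed, test compounds pinned in, then ATP (5 microM final) added. After 60 min at RT, ADP-Glo reagent 1 for 45 min and reagent 2 for 30 min preceded luminescence imaging.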
HP1b binding inh: HTS for Inhibitors of HP1-beta Chromodomain Interactions with Methylated Histone Tails | Potency, µM (series often up to 114 µM), for the others: top-dose activity change, negative = inhibition, usual class: inhibitors | AID 540317, 2011 | 0.56% of 390,000 active | AlphaScreen HP1-beta / biotin-H3K9me3 peptide binding; also: potency is read from the fitted curve at half-maximal effect; nearly all actives have a fitted effect of over 70% in size
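HP1-beta protein (50 nM final) preincubated 30 min at room temperature with biotinylated H3(1-18)K9me3 peptide (50 nM) in PBS pH 7.4, 0.01% Tween-20, then compound added for 30 min. AlphaScreen streptavidin donor/nickel chelate acceptor beads (10 ug/mL final), 30 min dark, luminescence read.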
JMJD2A Tudor: qHTS Assay for Inhibitors of JMJD2A-Tudor Domain. Potency, µM (titrated, usually from 114 µM), for inactives: at the highest dose activity change, negative = inhibition, most hits filed as inhibitors. AID 504339, 2011. AlphaScreen JMJD2A-Tudor / H3K4me3 peptide binding. 4.4% of 390,000 active; also: potency is read from the fitted curve at half-maximal effect; % is scaled to controls: 0 for no effect and ±100 for the full control effect; nearly all actives have a fitted effect of over 50% in size
* = called active by the depositor; ? = inconclusive; / = no result shown; [ ] = another dose, or the depositor's remark. Hits are enriched below; roughly 12% of the tested compounds scored in any of these assays. Unless noted, calls follow the shape of the dose curve; as a rule, active = well fitted curve in the direction sought with a large enough effect; inconclusive = small, poorly fitted or top-dose-only effect, or another doubt; inactive = no such curve, though single readings can be large; an effect the other way counts as inactive or inconclusive.

SMILES	BAZ2B block	G9a inh	PLK1 PBD block	PI5P4K alpha inh	HP1b binding inh	JMJD2A Tudor
O=C1CCCC/C1=N\Nc1ccc(OCc2ccccc2)cc1	-23%	40µM*	-8%	-2	-6%	-29%
COc1cc(Br)ccc1C1C(C(=O)Nc2ccc(C)cc2C)=C(C)Nc2nnnn21 (stereo not drawn)	-38%	-4%[59 µM]	/	/	27%	-9%
CCOc1ccc(OCC)c(NC(=O)CN(C)S(=O)(=O)c2ccc3[nH]c(=O)oc3c2)c1	-23%	-6%[59 µM]	/	/	36%	-23%
COc1cccc(-n2ccnc2SCC(=O)Nc2ccccc2)c1	?	?	3µM*	?	?	?
Cc1ncc(CCl)c2c1OC(C)(C)OC2	50µM*	?	-3%	3	49%	?
NS(=O)(=O)c1cccc(NC(=O)CCCNC(=O)c2ccc(Cl)cc2)c1	-10%	19%	-7%	4	18%	-10%
O=C(O)c1ccc2c(c1)-c1cc(C(=O)O)ccc1S2(=O)=O	-39%	2%[59 µM]	-8%	-74*	26%	-15%
CCOc1cccc(OCCOCCNC(C)(C)C)c1	45µM*	14µM*	0%	9	-51%	22µM*
COc1ccc(/C=C2\CCC(C3CCCC3)C2=O)c(OC)c1OC (stereo not drawn)	0%	-4%[2.33 µM]	-21%	1	31%	7%
O=C(O)c1cccc(-c2ccc(/C=N/NC(=O)C3COc4ccccc4O3)o2)c1 (stereo not drawn)	?	40µM*	-25%	-4	8%	-16%
CC1CCN(c2oc(-c3cccs3)nc2S(=O)(=O)c2ccc(Cl)cc2)CC1	?	7.9µM*	/	/	?	?
Cc1ccc2nc(COC(=O)c3cnccn3)cc(=O)n2c1	/	/	-9%	-1	13%	-14%
COc1ccc(N2CCN(C(=O)c3ccc4c(c3)NC(=O)C(CSCc3c(F)cccc3Cl)N4)CC2)cc1 (stereo not drawn)	-33%[57.1 µM]	32µM*	/	/	/	/
C[C@@H]1CN([C@H](C)CO)C(=O)CCCn2nncc2CO[C@H]1CN(C)Cc1cccc(C(F)(F)F)c1	/	/	-22%	0	/	/
O=C(O)CCN1C(=O)/C(=C\c2ccc(OCc3ccccc3)c(OCc3ccccc3)c2)SC1=S	45µM*	25µM*	-21%	1	?	45µM*
COc1cccc2cc(-c3nc4sc(C(=O)Nc5ccc(F)cc5F)c(C)c4c(=O)[nH]3)c(=O)oc12	-16%	-1%[59 µM]	/	/	46%	-20%
CCCCOc1ccc(S(=O)(=O)NC(=O)C2(C)CCN2C(=O)c2cccc(F)c2)cc1 (stereo not drawn)	/	/	-7%	-3	/	/
COc1ccc(-c2cc(NC=O)c3ncc(-c4ccc(OC)c(OC)c4)n3c2)cc1OC	/	/	-16%	-26	/	/
Cn1nccc1-c1ccc(C(=O)NCc2ccco2)c2occc12	/	/	-26%	-11	/	/
COc1ccc(N=C2SCC(c3ccc(C)cc3)=NN2CCO)cc1	?	50µM*	7%	18	-10%	-34%
O=C(NCCc1ccccc1)/C(=C\c1cccc([N+](=O)[O-])c1)NC(=O)c1ccco1	-26%	15%	2%	-4	24%	-12%
CCOc1cc(/C=C2/SC(=S)NC2=O)ccc1OC(=O)c1ccco1	40µM*	13µM*	21µM*	-86*	?	?
CCN(CC)S(=O)(=O)c1ccc(Cl)c(NC(=S)NC(=O)C2CCCC2)c1	3%	-1%[59 µM]	-10%	-3	31%	-30%
Cc1ccc(-n2ncc3c(N4CCN(Cc5ccccc5)CC4)ncnc32)cc1Cl	1%	11%[59 µM]	/	/	28%	-20%
O=C(CCNC(=O)c1ccc([N+](=O)[O-])cc1)NCC1COc2ccccc2O1 (stereo not drawn)	7%	50µM*	-2%	4	8%	-23%
SMILES	BAZ2B block	G9a inh	PLK1 PBD block	PI5P4K alpha inh	HP1b binding inh	JMJD2A Tudor
Cn1cccc1Cc1nnc(SCC(=O)Nc2ccccc2F)n1CCc1ccccc1	?	45µM*	-27%	-6	-11%	?
CC(C)NC(=O)C1CCN(Cc2cccc(OCc3ccccc3)c2)CC1	/	/	-9%	2	/	/
CC(C)c1ccc(NC(=O)CN2C(=O)C3(SCC(=O)N3c3ccc(F)cc3)c3ccccc32)cc1 (stereo not drawn)	3%[57.1 µM]	-40%[59 µM]	/	/	5%	-31%
CC(C)NC(=O)N1CC[C@@]2(CCCN(S(=O)(=O)c3ccccc3)C2)C1	/	18%[12.7 µM]	/	/	/	/
CCOC(=O)C1(C)CCCN(C(=O)c2ccc(OC)cc2)C1 (stereo not drawn)	/	/	-5%	0	/	/
O=C(COC(=O)COc1ccc(Cl)cc1)Nc1ncc(Br)s1	1%	-33%	-2%	10	82%	-12%
O=[N+]([O-])c1cc(CN2CCC(O)CC2)ccc1Cl	50µM*	13µM*	10%	-4	?	0.89µM*
COc1ccc(-n2c(CCc3ccccc3)n[nH]c2=S)cc1	-34%	-117%	-11%	-2	9%	11µM*
COc1ccc(NC(=O)CCN2C(=O)[C@@H]3[C@H](C2=O)[C@H]2C=C[C@@H]3C2)cc1	5%	-3%	27µM*	-12	14%	-10%[11.4 µM]
O=C(COc1cc(F)ccc1[N+](=O)[O-])Nc1ccc(N2CCCCC2)cc1	32µM*	?	-1%	7	?	40µM*
Cc1ccc(C)c(NC(=S)NCCc2c[nH]c3ccccc23)c1	45µM*	?	9%	3	?	?
O=C(O)c1ccc(S(=O)(=O)N[C@H](Cc2ccc(C(F)(F)F)cc2)C(=O)O)cc1	?	-31%[12.7 µM]	/	/	/	-8%
C=CCn1c(COc2ccc(Cl)cc2)nnc1SCC(=O)NCC(=O)OCC	-26%	28µM*	-5%	/	24%	-19%
CCOC(=O)N1CCN(C(=O)CCSc2ccc(C)cc2)CC1	0%	-8%[59 µM]	3.4µM*	?	4%	-25%[11.4 µM]
CCN(CC)C(=O)Cn1c(=O)n(Cc2ccc(C(=O)NCc3ccccc3Cl)cc2)c(=O)c2ccccc21	-4%	-36%[59 µM]	/	/	27%	-4%
COCCN(C(=O)COC(=O)COc1ccc2ccccc2c1)c1c(N)n(Cc2ccccc2)c(=O)[nH]c1=O	/	/	-1%	5	10%	-15%
COc1cc(CNc2nc3c(C)cc(C)cc3s2)ccc1O	50µM*	45µM*	-6%	2	-18%	?
O=S(=O)(N=C(NS(=O)(=O)c1ccc(Cl)cc1)c1ccccc1)c1ccc(Cl)cc1	/	/	-12%	6	12%	-22%
CCCOc1ccc(OCCOCCN2CCc3ccccc3C2)cc1	50µM*	10µM*	0%	1	?	3.5µM*
Cc1ccc(CNC(=O)CCCCCNc2nc(=S)[nH]c3ccccc23)cc1	-4%	29%	/	/	/	/
